In all, about 370,000 compounds went through this assay and about 500 (0.14%) were called active. Entries that show only a call come without a potency. Roughly 2% stayed inconclusive and do not appear here. The call rests on the fitted dose curve; in most records, active means well fitted activation curve with a large enough effect; inconclusive means small, poorly fitted or top-dose-only effect; inactive means no such curve, though single readings can be large or run the other way. The sample as a whole holds a higher share of actives than the screen did.
Assay: qHTS of alpha-syn Inhibitors; further: nearly all actives have a fitted effect of over 65% in size
Conditions: Yeast expressing alpha-synuclein, BacTiter-Glo, 24 h; Potency: growth rescue; series mostly up to 46.1 µM
Description: The goal of this project is to identify new chemical probes capable of reversing the toxicity associated with the Parkinson disease-related protein, alpha-synuclein. Compounds will be selected on their ability to restore growth in yeast cells expressing toxic levels of alpha-synuclein. These compounds will provide a complementary approach to deciphering the tangled mechanisms of toxicity and protection that we have uncovered through genome-wide genetic screens and are beginning to uncover in a large-scale proteomics analysis with mass spectroscopy. To this end, a miniaturized assay was developed to be screened against the Molecular Libraries Small Molecule Repository (MLSMR) to discover alpha-synuclein inhibitors. Please note that in the set-up this yeast-based assay compounds that inhibit as alpha-syn, have a read-out as activators. NIH Chemical Genomics Center [NCGC] NIH Molecular Libraries Probe Centers Network [MLPCN] MLPCN Grant: NS060957 Assay Submitter (PI): Susan Lindquist, Whitehead Institute/MIT
Dispense 2.5 microL yeast galactose medium per 1536-well plate, pin compound, dispense 2.5 microL alpha-synuclein expressing yeast in galactose medium at OD600=0.02 (pregrown in raffinose medium to mid-log phase) per well, incubate for 24 hr at 30 deg C, and cell growth will be measured using 5 microL of Bactiter/Glo reagent to entire plate and read using Luminescence Protocol in ViewLux.
Potency means the concentration at half of the fitted maximal effect.

Structure (SMILES)	Potency
CNCCCOc1cc2nc(N3CCCN(C)CC3)nc(NC3CCN(C)CC3)c2cc1OC	inactive
CCCSc1nc2sc3c(c2c(=O)n1-c1cccc(Br)c1)CC(C)(C)OC3	inactive
O=C(CSc1ncc(CO)n1Cc1ccc(Cl)cc1)NCc1ccc(F)cc1	inactive
O=[N+]([O-])c1ccc(/C=C/c2ccc3cccnc3c2)cc1	inactive
CC1CCN(S(=O)(=O)c2ccc3c(c2)N(CC(=O)NCc2ccccc2Cl)C(=O)CO3)CC1	inactive
CCC(C)NC(=O)c1cc(Cl)ccc1OC (configuration not stated)	inactive
CCOc1ccccc1CNC(=O)Nc1cn(CC(C)C)c(=O)c2ccccc12	inactive
O=C(O)c1c(Br)c(Br)c(Br)c(Br)c1C1c2ccc(O)cc2Oc2cc(O)ccc21	inactive
CCOC(=O)c1ccc(NC2=CC(c3ccc(OCC)cc3)N(c3ccc(C(=O)OCC)cc3)C2=O)cc1 (configuration not stated)	inactive
Cc1cccc(NC(=O)COC(=O)c2ccccc2OCc2cccc(Br)c2)c1	inactive
COc1ccc(/C=C/c2ccnc3ccccc23)cc1OC	inactive
COc1ccc(-c2[nH]ncc2CN(C)Cc2c(C)n[nH]c2C)c(OC)c1	inactive
COc1ccc(C2Nc3ccc(NC(=O)COC(C)=O)cc3C(=O)N2Cc2ccccc2)cc1COc1ccc(NC(C)=O)cc1 (configuration not stated)	inactive
CC1COc2ccccc2N1C(=O)c1ccc(F)cc1 (configuration not stated)	inactive
CC(C)(C)OC(=O)N1CCC(c2c(C(=O)Nc3ccc4c(c3)OCO4)cnn2-c2ccccc2)CC1	inactive
CC(=O)NC(=S)NNC(=O)c1ccc(Br)cc1	12.6 µM (active)
CCCCC(CCCC)c1ccc(C=Nc2ccc(/C=C/c3ccnc4ccccc34)cc2)cc1	inactive
CC(=O)c1c(Nc2ccccc2)sc(C(=O)c2ccccc2)c1C	inactive
O=C1O/C(=C\c2ccc(O)cc2)C(O)=C1c1ccc(O)cc1	inactive
O=C(COC(=O)CSc1nnc(-c2ccc(Cl)cc2)o1)Nc1cc(Cl)cc(Cl)c1	inactive
COc1ccc(C(C)(NC(C)=O)c2nc(-c3ccc(S(C)(=O)=O)cc3)cs2)cc1 (configuration not stated)	inactive

Structure (SMILES)	Potency
CCOc1n[nH]c(-c2ccccc2)n1	inactive
CN1CCN(/[N+]([O-])=N/Oc2ccc([N+](=O)[O-])cc2[N+](=O)[O-])CC1	inactive
Cc1ccc(-c2nnc3ccc(SCC(N)=O)nn23)cc1	inactive
CCOC(=O)c1c(-c2ccc(OC)cc2)oc2ccc(OCc3ccc(C(=O)OC)cc3)cc12	inactive
O=C(Nc1nnc(C2COc3ccccc3O2)o1)c1ccc(F)cc1 (configuration not stated)	17.8 µM (active)
Cc1ccc(C)c(NC(=S)NCC(c2cccnc2)N2CCOCC2)c1 (configuration not stated)	inactive
Nc1ccc(/C=C/c2ccnc3ccccc23)c([N+](=O)[O-])c1	inactive
CC1(C)Cc2ccccc2-c2c[nH]c(=O)n21	inactive
COc1ccc(C(C)(O)c2nc(-c3cc(F)cc(F)c3)cs2)cc1 (configuration not stated)	inactive
CC1CC2C3CCC4=CC(=O)C=C[C@]4(C)[C@@]3(F)[C@@H](O)C[C@]2(C)[C@@]1(O)C(=O)CO (some centres not stated)	inactive
CC(=O)N1CCN(CC(=O)Nc2ccc(C)c(F)c2)CC1	inactive
CC1(C)CCc2cc(S(=O)(=O)N3CCN(c4nc(-c5cccs5)nc5ccccc45)CC3)ccc2O1	inactive
Cc1ccc(CCNC(=O)c2ccc(CNS(=O)(=O)c3ccc(C)cc3)cc2)cc1	inactive
Cc1ccc2ccc3c(c2n1)NS(=O)(=O)c1ccccc1-3	inactive
CN1CC[C@H](c2c(O)cc(O)c3c(=O)cc(-c4ccccc4Cl)oc23)[C@H](O)C1	inactive
S=c1[nH]c(=S)c2n[nH]nc2[nH]1	inactive
CC1(C)CC(=O)c2cc(C(=O)NCc3ccccc3)c(=O)[nH]c2C1	inactive
CN(C(=N)N)c1ccc(/C=C2\C=Cc3ccccc32)cc1	inactive
Cc1[nH]c2ccccc2c1C(=O)C(=O)N(C)c1ccccc1	inactive
C[N+]1(CC(=O)c2cccs2)CCOCC1	inactive
C[C@@H]1C(c2ccc(F)cc2)=NN(c2ccc(Br)cc2)[C@H]1C(=O)N1CCOC1=O	22.4 µM (active)

Structure (SMILES)	Potency
N#Cc1ccc[n+](CC(=O)c2ccc(O)c(O)c2)c1	inactive
O=C(COc1ccccc1C(=O)Nc1ccccc1)Nc1cccc(F)c1	inactive
Cc1cccc(-c2nnc(SC(C)C(=O)Nc3ccccc3)n2C)c1 (configuration not stated)	inactive
COc1ccc(S(=O)(=O)Nc2cccc3cccnc23)c(N)c1	22.4 µM (active)
O=C(c1ccc2c(=O)n(Cc3ccco3)c(=S)[nH]c2c1)N1CCCC1	inactive
CCN(CC)c1ccc(S(=O)(=O)N2CCOCC2)cc1NC(=O)CSc1cccc[n+]1[O-]	17.8 µM (active)
C/C=C/NNC(=O)Cc1ccc(OC)cc1	inactive
COc1cc(OC)c(OC)cc1/C=C1\C=Cc2ccccc21	inactive
COc1ccc(-c2c(-c3ccc(OC)cc3O)nc(C)nc2C(F)(F)F)cc1	inactive
CCOC(=O)Cn1c(=O)n(C2CCCCC2)c2nc(-c3cccc(OC)c3)nc(C(N)=O)c21	inactive
COc1ccc(OC)c(NC(=O)C2CCCN(S(=O)(=O)c3ccc4c(c3)CCCC(=O)N4)C2)c1 (configuration not stated)	inactive
CCc1ccc(NC(=O)CN2CCSc3ccc(S(=O)(=O)N4CCCC4)cc32)cc1	inactive
CCc1ccccc1NC(=O)/C(=C/c1ccccc1)c1ccccc1	inactive
Nc1ncnc2nnsc12	inactive
CC1=C(C(=O)Nc2ccccc2Cl)C(c2cccs2)n2ncnc2N1 (configuration not stated)	inactive
CN(CCC#N)c1ccc(C=O)cc1	inactive
O=S(=O)(c1cccc(C(F)(F)F)c1)N1CCN(c2nc(-c3cccs3)nc3ccccc23)CC1	inactive
CCN1CCN(C(=O)C2(NC(=O)Nc3cccc(F)c3)CCCCC2)CC1	inactive
COc1cccc2c1C(=O)c1c(O)c3c(c(O)c1C2=O)CC(O)(C(C)=NNC(=O)c1ccc(Cl)c(Cl)c1)CC3OC1CC(N)C(O)C(C)O1 (configuration not stated)	28.2 µM (active)
CCCCOc1ccc(C(=O)NO)cc1	inactive

Source: PubChem BioAssay AID652106 (National Center for Advancing Translational Sciences (NCATS), 2013)
